The supplement of paper PMC6555819

What was measured:
Test in all cases: PBM binding z-score (relative to random genomic background probes); higher = stronger binding; sequences stand for … in GC…GCGATTGACAGCGTAGAATGAAGG
[1] = tested on: RARb homodimer (NR concentration 270 nM)
Procedure, shortened: (§1)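 Custom Agilent 4×180K protein-binding microarrays carried double-stranded probes. Their 34-nt variable regions held direct-repeat seeds, single-nucleotide variants, half-site ablations and random human genomic background sequences. Arrays were incubated 1 h with ligand-free nuclear receptor dimers in PBS pH 7.4, 2% milk, 0.02% Triton X-100, 1 mM DTT, 0.2 mg/mL BSA and 0.4 mg/ml salmon testes DNA. Antibodies against each partner (one per run) detected binding, and scanned fluorescence was regression-normalized. Binding z-scores use random background probes as reference.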

[2] = tested on: RARg:RXRa (NR concentration 270 nM, RXRa partner concentration 90 nM)
Procedure, shortened: as §1

[3] = tested on: RARg homodimer (NR concentration 270 nM)
Procedure, shortened: as §1

[4] = tested on: RXRa DBDmut IVT, anti-RXR (DBD mutation: RXRa K156A/R161A, NR concentration 90 nM)
Procedure, shortened: as §1

[5] = tested on: RXRa homodimer (NR concentration 180 nM)
Procedure, shortened: as §1

[6] = tested on: THRa:RXRa (NR concentration 90 nM, RXRa partner concentration 90 nM)
Procedure, shortened: as §1

[7] = tested on: THRa homodimer (NR concentration 90 nM)
Procedure, shortened: as §1

[8] = tested on: VDR homodimer (NR concentration 270 nM)
Procedure, shortened: as §1

Sequence	PBM binding z-score [1]	PBM binding z-score [2]	PBM binding z-score [3]	PBM binding z-score [4]	PBM binding z-score [5]	PBM binding z-score [6]	PBM binding z-score [7]	PBM binding z-score [8]
AGCATGAGGTTAAGATCAGGGAAACAGAATACAT	0.891	2.08	1.62	0.954	2.58	2.66	0.635	0.646
GGTACAGGGTCAGCTAGAGGCCAGAGTATGGAAA	3.27	6.72	4.84	1.01	4.27	3.07	0.717	1.14
GCTTGTAGATCAAGGTTCAGAAAGACTAAGCTAA	0.239	0.226	0.173	1.09	0.62	-0.139	-0.807	1.33
TCTCGGAGGACACGACGGTCAGAGCTTTCCAGAG	1.53	0.617	1.65	0.193	0.0986	1.33	0.161	-0.222
CAAACTAGGGCAAGGTCAAAGTCGGTTTGTGCCA	4.09	4.67	4.49	2.41	4.63	3.75	2.34	3.52
CCGACTGGGGCAAAGGTTACCGTACTCAGTACGA	2.03	3.44	1.64	-0.356	3.45	1.7	-0.542	-0.111
CCGACTGGGGCAGAAAGGTTACAATACCATCCGG	1.83	1.59	1.25	-0.65	1.75	0.907	-0.555	0.0532
CTCGAAAGGTCGTGCTCAGGTGGGTATACCAAAC	2.65	4.38	3.96	1.68	4.59	2.57	0.504	1.08
TCTATTAGTTGATTAGGGCACCCGAAACAGCGGA	0.537	0.623	0.797	1.22	0.445	0.654	0.582	0.203
CCTTACGGGTCACTAGGTTATAGCACGACGAGCG	3	4.53	4.46	1.22	4.2	2.29	0.139	1.24
TCTTGTAGACCAAAGGTTAAGAAAGCCGAAGCCT	1.34	1.88	0.82	0.533	2.54	1.3	-0.878	-0.489
CCTACTCGGCCACGAAAGGTCATTGATTCAGTGA	4.79	4.8	4.78	0.99	5.02	3.53	1.03	2.62
CCTATTAGTTGACAATAAGGGCAACCGAAGCTCG	1.52	1.04	0.963	0.782	0.644	1.8	0.906	0.927
GCTGCTGGGTCAACTGATGGTCAGCTAAAGCTCG	3.36	5.04	4.22	1.22	3.13	2.41	0.228	-0.125
AGAACGAGGGCAATGAGTTGATTGCACGGGTGGC	0.636	0.81	1.23	1.88	0.475	0.794	-0.344	3
CAAACTAGGTCAATAGGTCAAAGTCCGCTTCCCG	5.26	7.95	6.55	2.03	6.54	3.62	1.05	2.03
AGAAGGAGGTTAAGATCAGGGAAACAGAATACAT	1.51	1.73	1.36	0.0542	1.96	1.94	0.811	0.91
AGTCAACGTTCATCTAGGTAACGTAAGATATGCT	-0.148	0.363	0.744	-0.0413	0.0603	0.649	-0.132	-0.282
CCTACTGGGCCAAGGTCAATGATCAGTCAAAGCA	3.38	3.51	3.62	0.404	3.12	3.18	1.77	1.61
CCTACTTGGCCAAAAAGGTCATTGATGCCGATAA	4.05	4.68	4.19	1.55	5.15	3.18	1.06	3.04
CCTACTGGGCCAAAAAGGTCAATGATGCCGATAA	4.77	4.33	4.09	-0.0473	4.06	3.06	0.77	0.956
CCGAGTCGGTTATGGGGCATTCAGGCAACGGTGA	0.462	-0.0743	-0.117	-0.648	-0.27	0.224	-0.00692	0.0226
CCTGCTAGGGCATGGTCAGCTAATCTACAGTATG	0.406	0.464	1.07	-0.538	-0.195	-0.371	-0.949	-0.585
TCTAGTTGGTCAAAGGTCAGACACTCGAAATGCG	4.51	6.12	5.15	1.57	6.68	3.09	1.49	1.89
CCGATTGGGGCATAAGGTTACCATAAGCCAGCCC	1.76	1.79	1.12	0.0114	1.14	2.16	1.14	-0.374
TAGCCTAGCTCATTGGGCCAGTATAGTACGCATC	-0.698	-0.5	-0.328	-0.683	-0.449	-0.611	-0.587	-0.87
TTACCAAGGTGAAAGGTGGTTGATGCACGCCTTG	0.622	0.898	0.626	-0.437	1.61	1.73	0.529	-0.166
CTCGAAAGGTCGTGCTCAGGCGAGTATACCAAAC	2.65	4.35	3.64	1.3	4.75	2.88	-0.037	0.812
